Source: the supplement of paper PMC13380429

Tested on: Vero E6 infected with SARS-CoV-2
Test: inhibition of SARS-CoV-2 cytopathic effect; higher = more antiviral protection, active = above 15
Settings: 48 h

Measured: inhibition of SARS-CoV-2 cytopathic effect

COC(=O)c1sccc1S(=O)(=O)Nc1ccc(Nc2ccccc2)cc1OC
inactive: 1 nM 2.58% | 8.33 nM 5.94% | 100 nM 2.5% | 833.33 nM 5.14% | 10000 nM 8.94%

CCN(CCO)CCCC(C)Nc1ccnc2cc(Cl)ccc12 (stereo not given) [hydroxychloroquine]
inactive: 1 nM -0.29% | 8.33 nM 2.78% | 100 nM -0.76% | 833.33 nM 0% | 10000 nM -0.85%

CCCCCCNC(=O)n1cc(F)c(=O)[nH]c1=O [Carmofur]
inactive: 1 nM -1.95% | 8.33 nM 0.48% | 100 nM 2.25% | 833.33 nM 1.65% | 10000 nM -0.73%

Cc1c(N2C(=O)[C@@H]3[C@H](O)CCN3C2=O)ccc(C#N)c1Cl
inactive: 1 nM 2.38% | 8.33 nM 3.57% | 100 nM 0.87% | 833.33 nM 2.02% | 10000 nM 1.06%

COc1ccsc1CNCC[C@@]1(c2ccccn2)CCOC2(CCCC2)C1
inactive: 1 nM -2.56% | 8.33 nM 3.9% | 100 nM 0.92% | 833.33 nM 1.29% | 10000 nM -0.28%

CC(=O)Nc1ccc(OC[C@](C)(O)C(=O)Nc2ccc([N+](=O)[O-])c(C(F)(F)F)c2)cc1 [andarine]
inactive: 1 nM -0.84% | 8.33 nM -0.36% | 100 nM -2.49% | 833.33 nM -1.89% | 10000 nM -1.92%

COC(=O)C1=CCCN(C)C1 [arecoline]
inactive: 1 nM 1.27% | 8.33 nM 1.95% | 100 nM -1.54% | 833.33 nM -1.35% | 10000 nM 1.15%

C[C@@H](CN(C)C)CN1c2ccccc2Sc2ccccc21 (racemic) [alimemazine]
inactive: 1 nM -2.63% | 8.33 nM -3.15% | 100 nM -1.76% | 833.33 nM -0.79% | 10000 nM -0.47%

O=C([O-])CN1CCN(CC(=O)[O-])CCN([C@H](CO)[C@H](O)CO)CCN(CC(=O)[O-])CC1.[Gd+3] (racemic) [gadobutrol]
inactive: 1 nM -1.29% | 8.33 nM 1.41% | 100 nM 0.03% | 833.33 nM 0.17% | 10000 nM 2.16%

O=C1C(O)=C(O)C(=O)C(O)=C1O [tetroquinone]
inactive: 1 nM -0.23% | 8.33 nM 0.57% | 100 nM 1.71% | 833.33 nM -0.73% | 10000 nM -0.73%

FC(F)(F)c1cc(NC(=S)Nc2ccc(Br)cc2-c2nnn[nH]2)cc(C(F)(F)F)c1
inactive: 1 nM -3.42% | 8.33 nM -1.08% | 100 nM -1.11% | 833.33 nM 3.36% | 10000 nM 0.52%

CN1C(=O)CC(c2ccccc2)C1=O (stereo not given) [phensuximide]
inactive: 1 nM 2.58% | 8.33 nM 3.13% | 100 nM 2.74% | 833.33 nM 2.55% | 10000 nM -1.46%

CC(=O)N1N=C(c2ccc(N)cc2)c2cc3c(cc2C[C@H]1C)OCO3 [talampanel]
inactive: 1 nM -0.4% | 8.33 nM 0.84% | 100 nM 0.91% | 833.33 nM 1.19% | 10000 nM 1.16%

CCCCCCCCCCCC(=O)O [lauric-acid]
inactive: 1 nM 0.97% | 8.33 nM 2.75% | 100 nM 0.72% | 833.33 nM -1.45% | 10000 nM -1.99%

CCCC(C(=O)OCCN(CC)CC)(c1ccccc1)c1ccccc1 [proadifen]
inactive: 1 nM -8.13% | 8.33 nM -2.48% | 100 nM -0.9% | 833.33 nM -3.07% | 10000 nM -9.2%

CN(C)Cc1cccc(N=C(c2ccccc2)c2c(O)[nH]c3cc(C(=O)N(C)C)ccc23)c1
inactive: 1 nM 1.09% | 8.33 nM 1.08% | 100 nM 1.9% | 833.33 nM -0.95% | 10000 nM -4.44%

Cc1cccn2c(=O)c(/C=C(\C#N)c3nc4ccccc4s3)c(Oc3ccc(F)cc3)nc12
inactive: 1 nM -2.85% | 8.33 nM 0.91% | 100 nM -1.07% | 833.33 nM -1.93% | 10000 nM -0.23%

CC(=O)NC1N=C(c2ccccc2)c2ccccc2NC1=O (stereo not given)
inactive: 1 nM 0.39% | 8.33 nM 1.87% | 100 nM -0.74% | 833.33 nM 0.99% | 10000 nM -0.69%

COc1cc(Br)c(Nc2nc(-c3c(C)nc4ncccn34)cs2)c(Br)c1
inactive: 1 nM -0.04% | 8.33 nM 0.45% | 100 nM 1.74% | 833.33 nM -3.16% | 10000 nM 10.6%
